These results are taken from PubChem BioAssay AID485341 (National Center for Advancing Translational Sciences (NCATS), 2010).

The campaign covered roughly 330,000 compounds. About 1,700 (0.52%) were called active. Shown is part of a subset that was picked to be rich in actives. Values without a mark were called inactive. Calls come from the whole dose curve; as a rule, active = well fitted inhibition curve with a large enough effect; inconclusive = small, poorly fitted or top-dose-only effect; inactive = no such curve, though single readings can be large or run the other way.
Potency is the fitted concentration of half-maximal effect.

The assay deals with Beta-lactamase (Escherichia coli (strain K12)) (UniProt P00811). The assay is described as follows: qHTS Inhibitors of AmpC Beta-Lactamase (assay without detergent). Note: nearly all actives have a fitted effect of over 20% in size. The settings on record: AmpC nitrocefin hydrolysis, absorbance 480 nm, 0.0001% Triton; series mostly up to 57.1 µM; activity change, negative = inhibition: at the top concentration. Here is the method: NIH Molecular Libraries Probe Production Network [MLPCN] NIH Chemical Genomics Center [NCGC] Assay Provider: Professor Brian Shoichet, UCSF Assay Overview: This aggregation profiling approach exploits the sensitivity of aggregate formation to detergent. Inhibition of b-lactamase is measured in the presence and absence of 0.01% Triton X-100. This particular assay had the prescence of 0.01% Triton X-100. See Pubchem assay "Promiscuous and Specific Inhibitors of AmpC Beta-Lactamase (assay without detergent)" for related screen. Compounds that inhibit only in the absence of detergent are considered likely promiscuous aggregators. A screen of 1,030 compounds was performed in Brian Shoichet's lab in 96-well format. AmpC activity was measured by following the absorbance at 480 nm. Nitrocefin is a chromogenic substrate: while nitrocefin is yellow (lmax 390 nm), the product of its hydrolysis is red (lmax 486 nm, 17,000 M-1). AmpC beta lactamase was provided by Shoichet Lab, UCSF.
Sequence of Beta-lactamase (Escherichia coli (strain K12)) (P00811 whole entry, looked up): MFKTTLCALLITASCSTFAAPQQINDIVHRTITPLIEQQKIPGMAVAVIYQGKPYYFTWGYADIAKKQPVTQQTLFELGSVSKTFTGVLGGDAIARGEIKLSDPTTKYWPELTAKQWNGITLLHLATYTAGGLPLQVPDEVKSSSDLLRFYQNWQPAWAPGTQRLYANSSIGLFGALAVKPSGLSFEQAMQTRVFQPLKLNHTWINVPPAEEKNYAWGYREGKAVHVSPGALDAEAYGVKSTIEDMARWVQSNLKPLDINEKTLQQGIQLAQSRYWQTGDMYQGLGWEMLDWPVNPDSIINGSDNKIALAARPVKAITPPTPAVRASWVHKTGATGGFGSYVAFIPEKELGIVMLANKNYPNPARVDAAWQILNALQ
Buffer: 20 mM phosphate buffer, pH 7.0 Triton X-100: No Detergent screen: 0.0001%, Detergent screen: 0.01%. Reagents/Controls: Buffer in columns 3 and 4 as negative control (no enzyme). 5.3 nM AmpC in columns 1, 2, 5-48. Titration of UCSF compound 9 control (from 10 mM, then 1:2) pin-transferred to column 2. Column 1 is neutral (100% activity). Assay Steps: Six uL of reagents were dispensed to 1536-well Greiner black clear bottom plates. Compounds and controls (23 nL) were transferred via Kalypsys PinTool. The plates were incubated for 15 min at room temperature, and then 2 uL of 800 uM solution of nitrocefin was added to start the reaction. The plates were immediately transferred to and read every 20 seconds for 4 min on ViewLux (Perkin-Elmer) High-throughput CCD imager using 480 nm absorbance protocol. During dispense, reagent bottles were kept submerged into 4 deg C water bath. Keywords: NIH Roadmap, MLSCN, MLI, MLSMR, qHTS, NCGC, AmpC Beta-Lactamase, Aggregation
On the technique in general: qHTS replaces the single test concentration by a dilution series.
On to `Cc1nnc(SCC2=C(C(=O)O)N3C(=O)C(NC(=O)Cn4nc(C)c(Cl)c4C)C3SC2)s1` (stereo not drawn), for which the “activity change, negative = inhibition” value is 1.18%.
On to `N#Cc1c(NC(=O)CCCl)sc2c1CCCCC2`, for which the “activity change, negative = inhibition” value was -10.9%.
Same read-out and setting: the same measure for `Cc1ccccc1SCC(=O)OCC(=O)N1CC(=O)Nc2ccccc21`: -16.8%; for `O=C(CSc1nc2ccccc2c(=O)[nH]1)Nc1nc(-c2ccc(Br)cc2)cs1`: -21.7%.
Take `CC1(c2ccccc2Cl)NC(=O)N(CC(=O)NC(=O)NCc2ccco2)C1=O` (stereo not drawn): the “activity change, negative = inhibition” value is -8.19%.
On the same count and under the same terms, the same measure for `O=C(CN(c1cccc(Cl)c1)S(=O)(=O)c1ccccc1)NN=C1CCCC1`: -55.4%.
For `Cc1cc(O)c(C(=O)/C=C/c2c(F)c(F)c(F)c(F)c2F)c(=O)o1`, the Potency is 11.2 µM (active).
Consider `COc1ccc(CSc2nnnn2-c2ccc(O)cc2)cc1F`, for which the Potency is 22.4 µM (active).
For `O=C(NCc1ccc(Cl)cc1)C(=O)NCC1CCCN1S(=O)(=O)c1cccs1` (stereo not drawn), the Potency is 35.5 µM (active).
`O=C(O)CCN=C1CCc2ccccc2N1`: the “activity change, negative = inhibition” value is -16.2%.
Same read-out and setting: the same measure for `CCc1ccc(-n2c(=S)sc3c(=O)n(-c4ccccc4OC)c(=S)[nH]c32)cc1`: -39%.
Turning to `CCn1nnc(NC(=O)c2c(OC)cccc2OC)n1`, the “activity change, negative = inhibition” value is -5.33%.
Same read-out and setting: the same measure for `Cc1cc(NC(=O)CSCc2nc(-c3cccc(Cl)c3)oc2C)no1`: -10.7%.
On to `CC[N+]1(CC)CC2=Cc3ccccc3CC2C1` (stereo not drawn), for which the “activity change, negative = inhibition” value was -10.4%.
Still for that read-out and setting: in the case of `COc1cccc(NC(=S)N(CCc2c(C)[nH]c3ccccc23)Cc2ccco2)c1` it was -26.2%.
Regarding `COc1ccccc1C(=O)Nc1ccc(OCc2nnc3c4ccccc4c(C)nn23)cc1`, the “activity change, negative = inhibition” value was 208%.
Regarding `C/C(=N\Nc1ncc(Cl)cc1Cl)c1ccc(S(=O)(=O)NCc2ccco2)cc1`, the Potency was 31.6 µM (active).
For the compound `O=C(NCCc1csc(-c2ccccc2)n1)c1ccccc1F`, the “activity change, negative = inhibition” value was -2.06%.
Still for that read-out and setting: in the case of `COc1ccc(NC(=O)c2ccc(C#CC(C)(C)O)cc2)cc1` it was 4.78%; in that of `COC(=O)Nc1ccc(S(=O)(=O)N2CCN(CCN3C(=O)C4C5C=CC(C5)C4C3=O)CC2)cc1` (stereo not drawn), 47.2%; in that of `O=C(NCCc1ccco1)C(=O)NCCC1CCCCN1S(=O)(=O)c1ccccc1` (stereo not drawn), -16.1%.
`COc1cccc2c1OCC1COc3c(c(=O)n(C)c(=O)n3C)C21` (stereo not drawn): the “activity change, negative = inhibition” value was -17.4%.
Same read-out and setting: in the case of `Cc1ncn2cc(-c3ccc(Cl)cc3Cl)[nH]c(=O)c12` it was -27.9%.
On to `COCCCNC(=S)N1CCN(c2nc(-c3cccc(OC)c3)cs2)CC1`, for which the “activity change, negative = inhibition” value is 136%.
On to `CCOCCCNC(=O)c1ccc(CS(=O)(=O)c2cccc(C(F)(F)F)c2)o1`, for which the “activity change, negative = inhibition” value was 16.8%.
Regarding `N#Cc1ccccc1Sc1ccccc1C(=O)OCC(=O)NC1CCCCC1`, the Potency is 35.5 µM (active).
As to `CC(NC(=S)Nc1ccccc1)C(c1cccs1)N1CCOCC1` (stereo not drawn), the “activity change, negative = inhibition” value was 5.27%.
For the compound `C/C(CC(C)C)=N\Oc1nc(C)cc(C)n1`, the “activity change, negative = inhibition” value was 2.75%.
Still for that read-out and setting: in the case of `COc1ccc(C(CC(=O)c2ccccc2)S(=O)(=O)c2ccccc2)cc1` (stereo not drawn) it was -1.57%; in that of `O=C(c1cccnc1)N(c1cc2sc(=O)oc2c2ccccc12)S(=O)(=O)c1ccccc1`, -28.4%.
The same measure, in the same setting: in the case of `CCN(CC(=O)Nc1ccc(Cl)c(S(=O)(=O)N(C)C)c1)Cc1nc2ccccc2c(=O)[nH]1` it was -6.1%.
Same read-out and setting: the same measure for `CCOc1ccc(CN2CCNC(=O)C2CC(=O)NCCCC2CCCC2)cc1` (stereo not drawn): 150%; for `Cc1cc(NC(=O)COn2nnc3ccccc32)no1`: -10.9%.
For the compound `Cc1csc2ncc(C(=O)N(Cc3ccccc3)c3ccccn3)c(=O)n12`, the Potency is 5.62 µM (active).
As for `CCC(C)Cn1c(O)cc2nn(-c3nc4ccccc4s3)c(=O)c-2c1C` (stereo not drawn), the Potency is 17.8 µM (active).
Turning to `Cc1ccc(C(=O)NNC(=O)c2cc3cc4ccccc4nc3s2)cc1`, the Potency was 22.4 µM (active).
Take `COc1ccc(N2CCN(C(=O)CNC(=O)c3ccc(Br)o3)CC2)cc1`: the “activity change, negative = inhibition” value was -0.595%.
On the same count and under the same terms, in the case of `CCN(C(=O)COC(=O)C1CCN(S(=O)(=O)c2ccc(C)c(C)c2)CC1)C1CCS(=O)(=O)C1` (stereo not drawn) it was 114%; in that of `Cc1cc(C)c(OCCN2CC(C)OC(C)C2)c(Br)c1` (stereo not drawn), 64.9%.
Same read-out and setting: in the case of `O=C(CCc1ccccc1F)N1CCN(c2ccccc2)CC1` it was 12.6%; in that of `O=C(Cc1cccs1)Nc1nnc(SCc2ccc(F)cc2)s1`, -23.8%.
Consider `CC1(C)C2CC=C(/C=N/NC(=O)c3ccc(Cl)cc3)C1C2` (stereo not drawn), for which the Potency is 11.2 µM (active).
`CC(=O)Nc1ccc(NC(=O)CSc2nnc(COc3ccccc3C)n2CC2CCCO2)cc1` (stereo not drawn): the “activity change, negative = inhibition” value is 12.5%.
On to `Cc1[nH]c2ccccc2c1CCN(Cc1cccs1)C(=S)NC(C)(C)C`, for which the “activity change, negative = inhibition” value was -0.689%.
Still for that read-out and setting: the same measure for `CN(c1ccccn1)c1ncnc2[nH]ncc12`: 3.64%.
As to `O=C1c2ccccc2NC(c2ccccn2)N1NS(=O)(=O)c1ccccc1` (stereo not drawn), the “activity change, negative = inhibition” value is -11.1%.
Regarding `Clc1ccc(C2CC(c3cccs3)n3ncnc3N2)cc1Cl` (stereo not drawn), the Potency is 0.708 µM (active).
For the compound `C=CC1=C(C(=O)O)N2C(=O)[C@@H](NC(=O)/C(=N\OCC(=O)O)c3csc(N)n3)[C@H]2SC1`, the Potency was 2 µM (active).
`COC(=O)C1(C)NC(c2ccc(F)cc2)C2C(=O)N(c3ccccc3)C(=O)C21` (stereo not drawn): the “activity change, negative = inhibition” value was -7.33%.
Same read-out and setting: the same measure for `CCCc1noc2c1/C(=N\O)CCC2`: -15.6%; for `CCOC1CS(=O)(=O)CC1OCC` (stereo not drawn): -17.7%; for `CC(=O)Nc1ccc(C(=O)OCC(=O)Nc2ccc([N+](=O)[O-])cc2C(F)(F)F)cc1`: -22.3%.
For `Cc1cccc(N2C(=O)SC(SC(=Nc3ccccc3)Nc3ccccc3)C2=O)c1` (stereo not drawn), the “activity change, negative = inhibition” value was -30.1%.
